# Measurements: PMC8384837, “Expanding the binding specificity for RNA recognition by a PUF domain”
# Key:
# Test in all cases: yeast three-hybrid, YBZ-1, SC-Leu-His + 0.5 mM 3-AT, 4 days
# Settings in all cases: tags: N-Gal4 AD-HA kept; label: inside an RPR1-promoter hybrid RNA with tandem MS2 sites; ssRNA
# PUM1 PUF domain R1-RLN = PUM1 PUF domain R1-RLN (Homo sapiens, UniProt Q14671 828-1176, S863R;R864L;Q867N)
# Outline: (§1)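 The interaction score is the log change in how often each variant appears, from input to selection. Frequencies came from PCR-amplified, Illumina-sequenced repeat regions of Pumilio-1 PUF domain libraries grown in strain YBZ-1 (LexA–MS2 coat fusion, HIS3 reporter) alongside matching RNA elements. Input plates were SC-Leu and selection plates were SC-Leu-His + 0.5 mM 3-AT, each for four days, and the log2 calculation used a pseudocount of 1 where a variant was absent.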
# PUM1 PUF domain R1-KFM = PUM1 PUF domain R1-KFM (Homo sapiens, UniProt Q14671 828-1176, S863K;R864F;Q867M)
# Sequence of PUM1 PUF domain R1-KFM (Q14671 828-1176 S863K/R864F/Q867M): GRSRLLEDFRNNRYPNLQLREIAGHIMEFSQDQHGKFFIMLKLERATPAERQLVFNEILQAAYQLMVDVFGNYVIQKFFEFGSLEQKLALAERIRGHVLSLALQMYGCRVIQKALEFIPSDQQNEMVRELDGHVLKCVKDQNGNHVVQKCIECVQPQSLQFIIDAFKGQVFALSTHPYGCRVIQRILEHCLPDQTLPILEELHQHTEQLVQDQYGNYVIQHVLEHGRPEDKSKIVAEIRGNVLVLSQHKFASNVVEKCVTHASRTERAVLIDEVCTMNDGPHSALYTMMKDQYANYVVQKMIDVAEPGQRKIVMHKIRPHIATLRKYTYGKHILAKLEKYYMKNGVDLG
# Outline: as §1
# PUM1 PUF domain R3-FRT = PUM1 PUF domain R3-FRT (Homo sapiens, UniProt Q14671 828-1176, C935F;Q939T)
# Sequence of PUM1 PUF domain R3-FRT (Q14671 828-1176 C935F/Q939T): as the sequence (Q14671 828-1176 S863K/R864F/Q867M) above, with K36S, F37R, M40Q, C108F, Q112T counted along it
# Outline: as §1
# PUM1 PUF domain R5-AYY = PUM1 PUF domain R5-AYY (Homo sapiens, UniProt Q14671 828-1176, C1007A;R1008Y;Q1011Y)
# Sequence of PUM1 PUF domain R5-AYY (Q14671 828-1176 C1007A/R1008Y/Q1011Y): as the sequence (Q14671 828-1176 S863K/R864F/Q867M) above, with K36S, F37R, M40Q, C180A, R181Y, Q184Y counted along it
# Outline: as §1
# PUM1 PUF domain R5-SKR = PUM1 PUF domain R5-SKR (Homo sapiens, UniProt Q14671 828-1176, C1007S;R1008K;Q1011R)
# Sequence of PUM1 PUF domain R5-SKR (Q14671 828-1176 C1007S/R1008K/Q1011R): as the sequence (Q14671 828-1176 S863K/R864F/Q867M) above, with K36S, F37R, M40Q, C180S, R181K, Q184R counted along it
# Outline: as §1
# PUM1 PUF domain R5-RNV = PUM1 PUF domain R5-RNV (Homo sapiens, UniProt Q14671 828-1176, C1007R;R1008N;Q1011V)
# Sequence of PUM1 PUF domain R5-RNV (Q14671 828-1176 C1007R/R1008N/Q1011V): as the sequence (Q14671 828-1176 S863K/R864F/Q867M) above, with K36S, F37R, M40Q, C180R, R181N, Q184V counted along it
# Outline: as §1
# PUM1 PUF domain R5-DHG = PUM1 PUF domain R5-DHG (Homo sapiens, UniProt Q14671 828-1176, C1007D;R1008H;Q1011G)
# Sequence of PUM1 PUF domain R5-DHG (Q14671 828-1176 C1007D/R1008H/Q1011G): as the sequence (Q14671 828-1176 S863K/R864F/Q867M) above, with K36S, F37R, M40Q, C180D, R181H, Q184G counted along it
# Outline: as §1
# PUM1 PUF domain R5-MHS = PUM1 PUF domain R5-MHS (Homo sapiens, UniProt Q14671 828-1176, C1007M;R1008H;Q1011S)
# Sequence of PUM1 PUF domain R5-MHS (Q14671 828-1176 C1007M/R1008H/Q1011S): as the sequence (Q14671 828-1176 S863K/R864F/Q867M) above, with K36S, F37R, M40Q, C180M, R181H, Q184S counted along it
# Outline: as §1
# PUM1 PUF domain R7-GNG = PUM1 PUF domain R7-GNG (Homo sapiens, UniProt Q14671 828-1176, S1079G;E1083G)
# Sequence of PUM1 PUF domain R7-GNG (Q14671 828-1176 S1079G/E1083G): as the sequence (Q14671 828-1176 S863K/R864F/Q867M) above, with K36S, F37R, M40Q, S252G, E256G counted along it
# Outline: as §1
# PUM1 PUF domain R3-RSA = PUM1 PUF domain R3-RSA (Homo sapiens, UniProt Q14671 828-1176, C935R;R936S;Q939A)
# Sequence of PUM1 PUF domain R3-RSA (Q14671 828-1176 C935R/R936S/Q939A): as the sequence (Q14671 828-1176 S863K/R864F/Q867M) above, with K36S, F37R, M40Q, C108R, R109S, Q112A counted along it
# Outline: as §1
# Sequence of PUM1 PUF domain R1-RLN (Q14671 828-1176 S863R/R864L/Q867N): as the sequence (Q14671 828-1176 S863K/R864F/Q867M) above, with K36R, F37L, M40N counted along it
sequence,measurement,setting,value
GGCUAGAACUAGUGGAUCCCCCGGCGCCCGGCGGCUCGAGCCCGGGUAAGUGUAAAUUGUCUGCAUGCCGCCGGGCGCCAUGCCUGCAGGUCGACUCUAGAAAACAUG,binding signal,PUM1 PUF domain R1-RLN,2.1 log2 enrichment (interaction score)
GGCUAGAACUAGUGGAUCCCCCGGCGCCCGGCGGCUCGAGCCCGGGUAAGUGUAAAUCGUCUGCAUGCCGCCGGGCGCCAUGCCUGCAGGUCGACUCUAGAAAACAUG,binding signal,PUM1 PUF domain R1-RLN,2.71 log2 enrichment (interaction score)
same,binding signal,PUM1 PUF domain R1-KFM,4.3 log2 enrichment (interaction score)
GGCUAGAACUAGUGGAUCCCCCGGCGCCCGGCGGCUCGAGCCCGGGUAAGUGUAAGUAGUCUGCAUGCCGCCGGGCGCCAUGCCUGCAGGUCGACUCUAGAAAACAUG,binding signal,PUM1 PUF domain R3-FRT,4.75 log2 enrichment (interaction score)
GGCUAGAACUAGUGGAUCCCCCGGCGCCCGGCGGCUCGAGCCCGGGUAAGUGUAAAUAGUCUGCAUGCCGCCGGGCGCCAUGCCUGCAGGUCGACUCUAGAAAACAUG,binding signal,PUM1 PUF domain R5-AYY,3.24 log2 enrichment (interaction score)
GGCUAGAACUAGUGGAUCCCCCGGCGCCCGGCGGCUCGAGCCCGGGUAAGUGUCAAUAGUCUGCAUGCCGCCGGGCGCCAUGCCUGCAGGUCGACUCUAGAAAACAUG,binding signal,PUM1 PUF domain R5-SKR,5.88 log2 enrichment (interaction score)
same,binding signal,PUM1 PUF domain R5-RNV,2.8 log2 enrichment (interaction score)
GGCUAGAACUAGUGGAUCCCCCGGCGCCCGGCGGCUCGAGCCCGGGUAAGUGUUAAUAGUCUGCAUGCCGCCGGGCGCCAUGCCUGCAGGUCGACUCUAGAAAACAUG,binding signal,PUM1 PUF domain R5-RNV,2.58 log2 enrichment (interaction score)
same,binding signal,PUM1 PUF domain R5-DHG,4.67 log2 enrichment (interaction score)
same,binding signal,PUM1 PUF domain R5-MHS,5.58 log2 enrichment (interaction score)
GGCUAGAACUAGUGGAUCCCCCGGCGCCCGGCGGCUCGAGCCCGGGUAAGUUUAAAUAGUCUGCAUGCCGCCGGGCGCCAUGCCUGCAGGUCGACUCUAGAAAACAUG,binding signal,PUM1 PUF domain R7-GNG,5.55 log2 enrichment (interaction score)
GGCUAGAACUAGUGGAUCCCCCGGCGCCCGGCGGCUCGAGCCCGGGUAAGUGUAAUUAGUCUGCAUGCCGCCGGGCGCCAUGCCUGCAGGUCGACUCUAGAAAACAUG,binding signal,PUM1 PUF domain R3-RSA,3.54 log2 enrichment (interaction score)
GGCUAGAACUAGUGGAUCCCCCGGCGCCCGGCGGCUCGAGCCCGGGUAAGUGUGAAUAGUCUGCAUGCCGCCGGGCGCCAUGCCUGCAGGUCGACUCUAGAAAACAUG,binding signal,PUM1 PUF domain R5-MHS,2.4 log2 enrichment (interaction score)
